The list is not random: actives were taken first. Their share in the collection is about 3.9%.
Anthrax LF prot: anthrax lethal factor protease inhibition. inhibition, % at 10 µM. multiplex microsphere protease cleavage assay, LF. P15917. actives 0.12% (n = 360,000). AID 588501; note: plate controls were buffer without enzyme for full effect and enzyme alone for no effect
Target sequence (P15917 whole entry, looked up): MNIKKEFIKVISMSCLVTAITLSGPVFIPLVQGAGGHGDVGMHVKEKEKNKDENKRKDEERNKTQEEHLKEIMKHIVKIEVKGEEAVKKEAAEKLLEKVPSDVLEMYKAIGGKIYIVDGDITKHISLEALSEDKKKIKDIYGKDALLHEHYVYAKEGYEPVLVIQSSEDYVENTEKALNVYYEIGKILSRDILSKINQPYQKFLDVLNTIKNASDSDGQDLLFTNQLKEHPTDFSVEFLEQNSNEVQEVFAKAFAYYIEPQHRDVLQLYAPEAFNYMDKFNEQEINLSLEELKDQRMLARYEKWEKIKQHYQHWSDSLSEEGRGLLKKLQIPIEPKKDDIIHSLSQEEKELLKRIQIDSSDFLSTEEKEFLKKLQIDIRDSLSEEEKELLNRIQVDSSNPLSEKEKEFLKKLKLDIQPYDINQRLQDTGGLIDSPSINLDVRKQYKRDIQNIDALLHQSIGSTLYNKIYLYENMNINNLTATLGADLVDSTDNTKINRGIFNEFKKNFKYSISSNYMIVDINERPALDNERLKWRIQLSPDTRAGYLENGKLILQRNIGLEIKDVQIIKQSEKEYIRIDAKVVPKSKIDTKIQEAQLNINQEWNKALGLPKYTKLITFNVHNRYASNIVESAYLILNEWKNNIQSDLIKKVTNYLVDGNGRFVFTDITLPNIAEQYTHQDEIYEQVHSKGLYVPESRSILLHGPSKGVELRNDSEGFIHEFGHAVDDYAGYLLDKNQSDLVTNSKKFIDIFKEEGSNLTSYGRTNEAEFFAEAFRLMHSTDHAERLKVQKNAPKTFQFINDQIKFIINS
Bead autofluor: compound fluorescence in toxin protease inhibitor counterscreen; compound autofluorescence counterscreen, microsphere flow cytometry; active compounds read high; fluorescence intensity (test concentration not listed); actives 3.1% (n = 360,000); AID 624483; in the data active = fluorescence intensity above about 16000; inconclusive = no clear call, values can overlap the other calls
BoNT-A LC inh2: BoNT A light chain protease inhibition | AID 588499 | inhibition, % at 10 µM | multiplex microsphere protease substrate cleavage, flow cytometry | actives 0.17% (n = 360,000); note: plate controls were buffer without enzyme for full effect and enzyme alone for no effect
CCHFV vOTU inh: blocks the CCHF virus ovarian tumor domain protease | CCHFV vOTU protease, Pep-AMC fluorescence | actives 0.55% (n = 370,000) | AID 651958 | inhibition, % at 11.5 µM; in the data active = inhibition above about 30%; note: 0% = vehicle wells with enzyme and 100% = no enzyme wells
SARS 3CLpro inh: SARS-CoV 3CLpro protease inhibition | actives 0.14% (n = 290,000) | recombinant SARS-CoV 3CLpro, quenched FRET peptide cleavage | inhibition, % at 6 µM | P0C6X7; in the data active = inhibition above about 12%
BoNT-F LC inh: inhibitors of Botulinum neurotoxin F light chain protease; inhibition, % at 10 µM; actives 0.22% (n = 360,000); Multiplex microsphere protease cleavage assay, flow cytometry; AID 588497; in the data active = inhibition above about 35%, passing the limit was not always enough; inconclusive = no clear call, values can overlap the other calls; note: plate controls were buffer without enzyme for full effect and enzyme alone for no effect
* marks the source's active call; other numbers are inactive results; ? = inconclusive; · = no result given. Cut-off read from the data, not from the text of the source, unless noted: active = inhibition above about 30%; inconclusive = no clear call, values can overlap the other calls; inactive = below that.

SMILES	Anthrax LF prot	Bead autofluor	BoNT-A LC inh2	CCHFV vOTU inh	SARS 3CLpro inh	BoNT-F LC inh
O=C1c2cccnc2C(O)N1C1CCCCC1 (stereo unspecified)	-1	23226*	-3	-22	3	-4
Cn1c(=O)c2[nH]c(SCC(=O)NCCc3ccc(F)cc3)nc2n(C)c1=O	·	·	·	2	·	·
Cc1ccc(C=Nc2ccccc2C(N)=O)o1	0	2512	0	11	2	-1
O=C(CSc1nnc(-c2cccnc2)n1-c1ccccc1)Nc1ccc(OCc2ccccc2)cc1	·	·	·	10	·	·
O=C(Nc1ccc(N2CCOCC2)cc1)Nc1ccc(Cl)c(Cl)c1	-8	17169*	-4	-7	-3	-8
Cn1c(=O)n(Cc2ccccc2)c(=O)c2c1nc(NCC1CCCO1)n2Cc1ccccc1 (stereo unspecified)	-4	24036*	-1	3	2	-3
CCOC(=O)N(c1ccccc1)P1(=S)OCCO1	·	·	·	2	2	·
O=C(NCc1ccccc1)[C@H]1CCCN1C(=O)[C@H]1CCCN1C(=O)C1CCCCC1	·	·	·	-3	·	·
CCOc1ccc(-n2c(SCC(=O)Nc3cccc4ccccc34)nnc2-c2cccs2)cc1	·	·	·	8	·	·
CCN(CC)c1ccc(/C=C/C(=O)c2ccc(Br)cc2)cc1	42*	30707*	62*	8	-3	81*
Cc1ccc(-c2[nH]nc3c2C(c2ccsc2)C(C#N)=C(N)O3)cc1 (stereo unspecified)	-13	9623	-1	6	0	-9
COc1ccc(C(=O)C2(C(=O)Nc3cc(C)cc(C)c3)CC(c3ccccc3C(F)(F)F)=NO2)cc1 (stereo unspecified)	·	·	·	7	·	·
O=c1oc2c(CN3CCOCC3)c(O)ccc2c2c1CCC2	0	20943*	-4	-328	-2	-7
Cc1cc(C)nc(SC(C)C(=O)Nc2ccc(S(N)(=O)=O)cc2)n1 (stereo unspecified)	1	21604*	?	-7	1	2
COc1ccc(S[C@]2(C(=O)NCCCN(C)C)CC(=O)N[C@@H]2c2ccc(OC)cc2)cc1	·	·	·	-1	·	·
O=C(Nc1cccnc1)Nc1ccc(F)c(Cl)c1	-1	23140*	?	8	1	0
CC(C)CCN(C)C1CCN(C(=O)Nc2ccccc2)CC1	·	·	·	-1	·	·
CC1=C2NC(N)=[N+](Cc3ccc4c(c3)OCO4)CC2n2c(=O)n(-c3ccccc3)c(=O)n2C1 (stereo unspecified)	·	·	·	-8	·	·
CC(=O)N1CCc2cc(S(=O)(=O)NCCC(=O)N(C)Cc3ccccc3F)ccc21	·	·	·	4	·	·
Cc1cc(C)c(C)c(S(=O)(=O)N2CCC(C(=O)OCC(=O)N3c4ccccc4NC(=O)C3(C)C)CC2)c1C	-2	24651*	-2	17	9	-4
CCOC(=O)c1cccc(NC(=O)CSc2nc3ccccc3c(=O)n2CCOC)c1	-2	22521*	?	-6	-2	-1
COC(=O)c1ccccc1NC(=O)Nc1cc(C)ccn1	-1	2026	0	-4	-4	0
COc1ccc(NC2=Nc3ccccc3N3C2=Nc2c(c(C)nn2-c2ccc(C)cc2)C3c2cccnc2)cc1 (stereo unspecified)	60*	15892	?	-10	5	44*
Cc1ccccc1Cn1ccc(-c2ccc(Cl)cc2)c(C#N)c1=O	-4	23457*	0	15	2	-4
COc1cc(NC(=O)c2ccco2)ccc1NC(=O)C(C)C	-3	21437*	?	-8	0	-7
SMILES	Anthrax LF prot	Bead autofluor	BoNT-A LC inh2	CCHFV vOTU inh	SARS 3CLpro inh	BoNT-F LC inh
Cc1noc(C)c1C(=O)OC(C(=O)NC1CCCC1)c1ccc(F)cc1 (stereo unspecified)	-1	22114*	-5	·	0	-6
COC(=O)[C@]12C[C@H](CC(=O)N3CCC(c4ccccc4)CC3)C(=O)N(CCC3=CCCCC3)C1=C[C@H](C(C)(C)C)O[C@@H]2C	·	·	·	12	·	·
CCc1cc(OCCN2C(=O)NC(C)(C)C2=O)ccc1Cl	-10	20493*	0	5	-1	-5
CCOC(=O)C(NC(=O)CC(C)C)(Nc1cc(C)on1)C(F)(F)F (stereo unspecified)	-2	22923*	-2	-5	-8	-1
Cc1cnc(C)c(N2CCC(C(=O)NCc3cccs3)CC2)n1	-1	3253	0	1	4	-4
CC(C(=O)N=c1sc2ccccc2n1C)N1C(=O)C2CC=CCC2C1=O (stereo unspecified)	-1	21549*	3	3	0	3
COc1ccccc1OCC(=O)Nc1ccccn1	1	22764*	1	-1	4	2
Cc1ccc(CS(=O)Cc2ccc(C(=O)NCc3ccc4c(c3)OCO4)o2)cc1 (stereo unspecified)	0	5404	-1	9	-1	0
O=C(Oc1c(Cl)cc(Cl)c2cccnc12)N1CCCCC1	-1	21476*	?	0	-1	-8
